Read-out in assay [1]: NAD(P)H dehydrogenase [quinone] 1 (NQO1), NQO1 (gene 1728)
The experiment in a line: LTEA_HepaRG_NQO1: Life Technologies and Expression Analysis (LTEA) Assay for NAD(P)H dehydrogenase [quinone] 1 (NQO1) using HepaRG (AID 2283526). As to conditions: mRNA level, 48 h; actives raise or lower the signal. Put shortly:
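qRT-PCR read-out (Fluidigm TaqMan), normalized to three housekeeping genes, after 48 h chemical exposure of HepaRG cells. Concentrations: eight points, top 100 uM, half-log steps, 0.5% DMSO vehicle. Gain or loss of signal fitted relative to DMSO.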

Read-out in assay [2]: Nuclear factor erythroid 2-related factor 2 (Homo sapiens) (UniProt Q16236)
In words: LTEA_HepaRG_NFE2L2: Life Technologies and Expression Analysis (LTEA) Assay for Nuclear factor erythroid 2-related factor 2 (NFE2L2) Transcription Factor using HepaRG (AID 2283527). As to conditions: mRNA level, 48 h; actives raise or lower the signal. Summed up:
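Human liver HepaRG line treated in duplicate for 48 h with an eight-point series topping at 100 uM. Gene expression of NFE2L2 by qRT-PCR, bidirectionally fitted against the vehicle control.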

Read-out in assay [3]: succinate dehydrogenase complex iron sulfur subunit B (SDHB), SDHB (gene 6390)
In words: LTEA_HepaRG_SDHB: Life Technologies and Expression Analysis (LTEA) Assay for succinate dehydrogenase complex iron sulfur subunit B (SDHB) using HepaRG (AID 2283528). Conditions: mRNA level, 48 h; actives raise or lower the signal. Put shortly: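 SDHB transcript level read by TaqMan qRT-PCR, housekeeping-normalised (ACTB, GAPDH, POLR2A), after 48 h chemical treatment of plated HepaRG cells; eight concentrations top 100 uM, half-log steps, 0.5% DMSO, duplicates; fitted both directions against DMSO.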

Read-out in assay [4]: Signal transducer and activator of transcription 3 (Homo sapiens) (UniProt P40763)
The experiment in a line: LTEA_HepaRG_STAT3: Life Technologies and Expression Analysis (LTEA) Assay for Signal transducer and activator of transcription (STAT3) using HepaRG (AID 2283529). Conditions: mRNA level, 48 h; actives raise or lower the signal. Summed up: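 In this transcriptional endpoint, HepaRG cultures receive test chemicals at up to 100 uM for 48 h, tested in duplicate. STAT3 mRNA is normalized to ACTB, GAPDH and POLR2A.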

Read-out in assay [5]: solute carrier (SLCO1B1), SLCO1B1 (gene 10599)
In words: LTEA_HepaRG_SLCO1B1: Life Technologies and Expression Analysis (LTEA) Assay for solute carrier (SLCO1B1) using HepaRG (AID 2283530). Conditions: mRNA level, 48 h; actives raise or lower the signal. Summed up:
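SLCO1B1 transcript read by qRT-PCR (Fluidigm arrays), normalized to three housekeeping genes, after 48 h chemical exposure of HepaRG cells; bidirectional concentration-response fitting versus 0.5% DMSO baseline. Eight-point half-log series, maximum 100 uM.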

Read-out in assay [6]: sulfotransferase 2A1 (SULT2A1), SULT2A1 (gene 6822)
In words: LTEA_HepaRG_SULT2A1: Life Technologies and Expression Analysis (LTEA) Assay for sulfotransferase 2A1 (SULT2A1) using HepaRG (AID 2283531). Conditions: mRNA level, 48 h; actives raise or lower the signal. Put shortly: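 HepaRG, 48 h chemical exposure, 8-pt half-log curve from 100 uM in 0.5% DMSO, duplicates. Readout: TaqMan qRT-PCR of SULT2A1 mRNA, housekeeping-normalized. Bidirectional fit vs DMSO baseline.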

Read-out in assay [7]: Transforming Growth Factor (TGFA), TGFA (gene 7039)
The experiment in a line: LTEA_HepaRG_TGFA: Life Technologies and Expression Analysis (LTEA) Assay for Transforming Growth Factor (TGFA) using HepaRG (AID 2283532). Conditions: mRNA level, 48 h; actives raise or lower the signal. Put shortly:
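Gene expression of TGFA was quantified by qRT-PCR after human HepaRG cells were treated for 48 h with test chemicals (eight concentrations, highest 100 uM, 0.5% DMSO). Activity in either direction was fitted relative to DMSO.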

Read-out in assay [8]: Transforming Growth Factor (TGFB1), TGFB1 (gene 7040)
In words: LTEA_HepaRG_TGFB1: Life Technologies and Expression Analysis (LTEA) Assay for Transforming Growth Factor (TGFB1) Transporter using HepaRG (AID 2283533). As to conditions: mRNA level, 48 h; actives raise or lower the signal. Summed up:
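qRT-PCR readout of TGFB1 transcript in HepaRG lysates, normalized to three housekeeping genes; gain or loss of signal fitted relative to 0.5% DMSO vehicle. Exposure: 48 h, 8-point curve from 100 uM, duplicate wells.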

Read-out in assay [9]: TIMP1, TIMP1 (gene 7076)
The experiment in a line: LTEA_HepaRG_TIMP1: Life Technologies and Expression Analysis (LTEA) Assay for TIMP1 using HepaRG (AID 2283534). As to conditions: mRNA level, 48 h; actives raise or lower the signal. Put shortly:
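HepaRG, 48 h exposure, 8-pt half-log series from 100 uM in 0.5% DMSO, duplicates; TIMP1 transcript by Fluidigm qRT-PCR, housekeeping-normalized; bidirectional curve fit vs DMSO baseline.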

Read-out in assay [10]: Tumor necrosis factor receptor 1 (TNFRSF1A), TNFRSF1A (gene 7132)
The experiment in a line: LTEA_HepaRG_TNFRSF1A: Life Technologies and Expression Analysis (LTEA) Assay for Tumor necrosis factor receptor 1 (TNFRSF1A) using HepaRG (AID 2283535). Conditions: mRNA level, 48 h; actives raise or lower the signal. Summed up: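 HepaRG, 48 h plating then 48 h chemical exposure, serum-free induction media; 8-pt CRC from 100 uM, half-log, 0.5% DMSO vehicle, duplicates. Readout: TaqMan qRT-PCR (Fluidigm), housekeeping-gene normalized; bidirectional fit vs DMSO.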

Read-out in assay [11]: Thyroid Hormone Responsive (THRSP), THRSP (gene 7069)
The experiment in a line: LTEA_HepaRG_THRSP: Life Technologies and Expression Analysis (LTEA) Assay for Thyroid Hormone Responsive (THRSP) using HepaRG (AID 2283536). As to conditions: mRNA level, 48 h; actives raise or lower the signal. Summed up: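 Cell model: human HepaRG, approx. 100,000 cells/well, 0.5% DMSO vehicle. Exposure lasts 48 h; phenobarbital 1 mM serves as induction positive control. Gene expression is measured by qRT-PCR against three endogenous control genes.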

Read-out in assay [12]: Cellular tumor antigen p53 (Homo sapiens) (UniProt P04637)
In words: LTEA_HepaRG_TP53: Life Technologies and Expression Analysis (LTEA) Assay for Tumor Protein P53 (TP53) using HepaRG (AID 2283537). Conditions: mRNA level, 48 h; actives raise or lower the signal. Put shortly: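 TP53 transcript measured by qRT-PCR, normalized to three housekeeping genes, after 48 h treatment of human HepaRG cultures with chemicals from 100 uM downward in half-log steps (0.5% DMSO vehicle, serum-free induction medium). Up- or down-regulation fitted against DMSO.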

Read-out in assay [13]: UDP glucuronosyltransferase (UGT1A1), UGT1A1 (gene 54658)
In words: LTEA_HepaRG_UGT1A1: Life Technologies and Expression Analysis (LTEA) Assay for UDP glucuronosyltransferase (UGT1A1) using HepaRG (AID 2283538). Conditions: mRNA level, 48 h; actives raise or lower the signal. Summed up: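 HepaRG, 48 h chemical exposure (top 100 uM, half-log 8-pt, 0.5% DMSO vehicle), duplicate wells; qRT-PCR (TaqMan, Fluidigm array) for UGT1A1 mRNA, housekeeping-normalized; bidirectional curve fit vs DMSO baseline.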

Read-out in assay [14]: UDP glucuronosyltransferase (UGT1A6), UGT1A6 (gene 54578)
The experiment in a line: LTEA_HepaRG_UGT1A6: Life Technologies and Expression Analysis (LTEA) Assay for UDP glucuronosyltransferase (UGT1A6) using HepaRG (AID 2283539). As to conditions: mRNA level, 48 h; actives raise or lower the signal. Summed up:
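qRT-PCR readout of UGT1A6 mRNA (normalized to ACTB/GAPDH/POLR2A) in differentiated HepaRG cells after 48 h chemical exposure; 8 concentrations, top 100 uM, half-log steps, 0.5% DMSO. Bidirectional curve fit relative to DMSO baseline.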

Read-out in assay [15]: X-box binding protein 1 (XBP1), XBP1 (gene 7494)
In words: LTEA_HepaRG_XBP1: Life Technologies and Expression Analysis (LTEA) Assay for X-box binding protein 1 (XBP1) using HepaRG (AID 2283540). As to conditions: mRNA level, 48 h; actives raise or lower the signal. Summed up:
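HepaRG, 48 h exposure, 8-pt half-log CRC top 100 uM, 0.5% DMSO vehicle, duplicates. Readout: TaqMan qRT-PCR of XBP1 mRNA, housekeeping-normalised (ACTB/GAPDH/POLR2A); bidirectional fit vs DMSO baseline.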

Assay [16] in a line: LTEA_HepaRG_LDH_cytotoxicity: Cytotoxicity Assessment in the Life Technologies and Expression Analysis (LTEA) Assay (AID 2283563; active means hit-call score of the fitted dose curve at least 0.9, where 1 is the maximum). Put shortly: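 HepaRG (human liver line), 48 h exposure, 8-pt half-log series from 100 uM, 0.5% DMSO vehicle, duplicates. Read-out: LDH in spent medium. Positive-direction fit vs DMSO baseline.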
Assay [17] in a line: TOX21_p53_BLA_p2_viability: Viability Assessment in the Tox21 HCT-116 p53 Agonism Beta-lactamase Assay, Phase 2 (AID 2283591; active means hit-call score of the fitted dose curve at least 0.9, where 1 is the maximum;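 further: actives lower the ATP signal meaning cytotoxicity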). Put shortly:
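HCT-116 p53-bla cells (4000/well) rested 5 h at 37C, then received compounds in DMSO (217-fold dilution) for 16 h at 37C, 5% CO2. After the CCF4 read, CellTiter-Glo was added; ATP luminescence was read after 30 min at room temperature.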

Assay [18] has as its target Cellular tumor antigen p53 (Homo sapiens) (UniProt P04637). In words: TOX21_p53_BLA_p2_ratio: Tox21 HCT-116 p53 Agonism Beta-lactamase Assay, Ratio, Phase 2 (AID 2283592; active means hit-call score of the fitted dose curve at least 0.9, where 1 is the maximum). Put shortly:
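Readout: blue/green (460/530 nm) FRET emission ratio after 2 h CCF4-AM loading at room temperature, excitation 405 nm. HCT116 p53 bla cells, 16 h compound exposure at 37C, 5% CO2; agonist direction fitted against DMSO baseline.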

Assay [19] can be described thus: TOX21_p53_BLA_p3_viability: Viability Assessment in the Tox21 HCT-116 p53 Agonism Beta-lactamase Assay, Phase 3 (AID 2283593; active means hit-call score of the fitted dose curve at least 0.9, where 1 is the maximum;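 further: cells exposed to compound for 16 h before reading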). Summed up: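 HCT-116 cells (4000/well) rested 5 h at 37C, then got DMSO compounds by pin tool (217-fold dilution) for 16 h at 37C, 5% CO2. After the bla read, CellTiter-Glo was added and luminescence read at 30 min, room temperature.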

SMILES strings stand for the structures. Inconclusive results are not listed. Calls of active or inactive are those of the source. How the source made its calls, unless noted: active means hit-call score of the fitted dose curve at least 0.9, where 1 is the maximum; inactive means score below 0.9.

Chain of Signal transducer and activator of transcription 3 (Homo sapiens) (P40763 whole entry, looked up): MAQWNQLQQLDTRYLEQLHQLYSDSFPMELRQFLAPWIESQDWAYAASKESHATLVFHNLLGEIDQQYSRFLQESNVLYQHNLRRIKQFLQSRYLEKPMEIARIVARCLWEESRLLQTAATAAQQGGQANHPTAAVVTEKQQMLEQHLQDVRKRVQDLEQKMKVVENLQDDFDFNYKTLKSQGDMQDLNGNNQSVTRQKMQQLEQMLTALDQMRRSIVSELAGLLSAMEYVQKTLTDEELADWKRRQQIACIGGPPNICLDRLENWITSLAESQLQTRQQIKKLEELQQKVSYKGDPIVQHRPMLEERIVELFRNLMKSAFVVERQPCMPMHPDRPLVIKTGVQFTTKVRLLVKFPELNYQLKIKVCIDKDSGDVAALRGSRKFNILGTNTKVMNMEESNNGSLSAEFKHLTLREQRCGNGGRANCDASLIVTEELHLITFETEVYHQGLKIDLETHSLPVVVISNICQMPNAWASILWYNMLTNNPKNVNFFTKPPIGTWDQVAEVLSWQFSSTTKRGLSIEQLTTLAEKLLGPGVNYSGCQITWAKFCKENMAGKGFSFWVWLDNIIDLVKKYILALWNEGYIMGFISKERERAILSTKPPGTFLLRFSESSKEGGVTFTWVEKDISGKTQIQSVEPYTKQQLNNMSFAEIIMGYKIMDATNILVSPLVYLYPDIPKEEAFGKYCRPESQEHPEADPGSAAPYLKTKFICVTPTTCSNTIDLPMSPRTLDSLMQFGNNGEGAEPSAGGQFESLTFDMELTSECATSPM
Chain of Nuclear factor erythroid 2-related factor 2 (Homo sapiens) (Q16236 whole entry, looked up): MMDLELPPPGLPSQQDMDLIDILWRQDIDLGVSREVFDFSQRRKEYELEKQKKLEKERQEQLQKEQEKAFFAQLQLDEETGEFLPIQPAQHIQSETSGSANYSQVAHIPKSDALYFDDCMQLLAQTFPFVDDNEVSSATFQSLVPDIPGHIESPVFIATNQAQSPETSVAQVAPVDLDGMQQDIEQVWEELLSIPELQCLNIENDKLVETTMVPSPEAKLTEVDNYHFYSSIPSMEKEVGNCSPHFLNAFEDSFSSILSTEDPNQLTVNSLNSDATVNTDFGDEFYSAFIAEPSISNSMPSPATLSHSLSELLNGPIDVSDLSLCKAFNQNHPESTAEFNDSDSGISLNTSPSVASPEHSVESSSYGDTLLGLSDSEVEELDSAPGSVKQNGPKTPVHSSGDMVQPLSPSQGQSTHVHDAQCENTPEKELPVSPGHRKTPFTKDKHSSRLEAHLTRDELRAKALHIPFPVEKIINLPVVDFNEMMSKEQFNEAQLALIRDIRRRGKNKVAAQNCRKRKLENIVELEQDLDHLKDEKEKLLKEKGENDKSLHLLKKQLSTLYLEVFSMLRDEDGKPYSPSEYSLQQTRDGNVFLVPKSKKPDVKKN
Chain of Cellular tumor antigen p53 (Homo sapiens) (P04637 whole entry, looked up): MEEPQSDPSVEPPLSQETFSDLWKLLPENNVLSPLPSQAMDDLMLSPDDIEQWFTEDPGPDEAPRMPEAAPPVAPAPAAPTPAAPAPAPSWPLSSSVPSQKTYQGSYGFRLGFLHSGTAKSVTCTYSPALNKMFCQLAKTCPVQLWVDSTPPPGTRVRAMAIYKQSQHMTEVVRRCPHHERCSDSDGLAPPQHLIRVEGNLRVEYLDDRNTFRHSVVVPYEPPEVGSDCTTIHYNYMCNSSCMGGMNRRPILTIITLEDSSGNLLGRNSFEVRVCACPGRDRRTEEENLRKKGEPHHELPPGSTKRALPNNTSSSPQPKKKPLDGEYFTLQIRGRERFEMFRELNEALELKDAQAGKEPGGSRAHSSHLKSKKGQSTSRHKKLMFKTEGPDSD

Consider `CNC(=O)ON=C(SC)C(=O)N(C)C`, for which the call in [1], in [2], in [3], in assay [4], in [5] and in assay [6] was inactive. The result in assay [7], in assay [8], in assay [9], in assay [10], in assay [11] and in assay [12] was inactive. Moreover, the call in [13], in [14], in assay [15], in assay [16], in [17] and in assay [18] was inactive. The result in [19] was inactive.

Broadly, the AC50 is the concentration giving half of the maximal activity seen. Take `CCNc1nc(Cl)nc(NC(C)(C)C#N)n1`: the outcome in assay [1], in assay [2], in [3], in assay [4], in assay [5] and in assay [6] was inactive. The molecule was classed as inactive in assay [7], in [8], in [9], in assay [10], in assay [11] and in assay [12]. Further, the molecule was called inactive in assay [14], in assay [15], in assay [16], in assay [17] and in assay [19]. Also, the AC50 in assay [13] was 3.53 µM (active).

As to `COP(=O)(OC)OC(Br)C(Cl)(Cl)Br` (centres undefined), the AC50 in assay [1] is 21.1 µM (active); in [6], 50 µM (active). Besides, the result in assay [2], in [3], in [4], in assay [5], in assay [7] and in [8] was inactive. For the same molecule, the outcome in assay [9], in assay [10], in assay [11], in assay [13], in assay [14] and in assay [16] was inactive.

As to `CCOP(=S)(OCC)OC(Cl)C(Cl)(Cl)Cl` (centres undefined), the outcome in assay [1], in assay [2], in [3], in assay [4], in [5] and in [6] was inactive. Moreover, the molecule was classed as inactive in assay [7], in assay [8], in assay [9], in assay [10], in [11] and in assay [12]. The molecule was called inactive in assay [14], in [15], in assay [16], in assay [18] and in [19]. Besides, the AC50 in assay [13] was 30.7 µM (active).

The values are drawn from PubChem BioAssay (EPA / NIEHS).
